Laboratory results from the supplement of paper PMC10849652.
Of roughly 7,900 targets only a part is listed; those with a hit were picked by preference. About 0.6% of all pairs of compound and target were hits. Values without a mark were called inactive.

How the values were obtained:
Assay in all cases: log2 fold change, soluble protein after heating vs DMSO (PISA); higher = thermal stabilisation; K562 cells, 10 uM, 30 min; active = over 0.2 and 3.5 SD of the protein, either way, in both replicates (recomputed)
[1] = compound: CN1CCN(CCOc2cc(OC3CCOCC3)c3c(Nc4c(Cl)ccc5c4OCO5)ncnc3c2)CC1 [saracatinib]
How it was run: (§1)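 K562 cells at 2×10^6 cells/mL were treated for 30 min with 10 μM compound, and aliquots were heated for 3 min over 48°C-58°C before pooling. Extraction used PBS with 0.5% NP-40 at 4°C, and soluble protein was the supernatant after 21,000xg for 90 min, measured by TMTpro 16plex LC-MS/MS with channel sums equalised. Thermal stability values, relative to control samples and from duplicates, are log2 fold changes.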

[2] = compound: CN1CCN(c2nc(C3=C(c4c[nH]c5ccccc45)C(=O)NC3=O)c3ccccc3n2)CC1 [sotrastaurin]
How it was run: as §1

[3] = compound: CN1CC[C@H](c2c(O)cc(O)c3c(=O)cc(-c4ccccc4Cl)oc23)[C@H](O)C1 [alvocidib]
How it was run: as §1

[4] = compound: CN1CCc2c(c3ccccc3n2Cc2ccc(C(=O)NO)cc2)C1 [Tubastatin A]
How it was run: as §1

[5] = compound: CNC(=O)C1=CC=CC=C1NC2=NC(=NC=C2Cl)NC3=C(C=C(C=C3)N4CCOCC4)OC
How it was run: as §1

[6] = compound: CNC(=O)c1ccc(Nc2ncc(C(F)(F)F)c(NCc3nccnc3N(C)S(C)(=O)=O)n2)cc1 [defactinib]
How it was run: as §1

[7] = compound: CNCc1ccc(-c2[nH]c3cc(F)cc4c3c2CCNC4=O)cc1 [rucaparib]
How it was run: as §1

[8] = compound: CNc1nc(-c2ccc3c(N)n[nH]c3c2)cc(N2C[C@@H](C(=O)NC3CCCCC3)CC[C@H]2C)n1
How it was run: as §1

[9] = compound: COC(=O)N[C@@H](C)CNc1nccc(-c2cn(C(C)C)nc2-c2cc(Cl)cc(NS(C)(=O)=O)c2F)n1 [encorafenib]
How it was run: as §1

[10] = compound: COC(=O)[C@H](CCSC)NC(=O)C1=C(C=C(C=C1)NC[C@H](CS)N)C2=CC=CC=C2
How it was run: as §1

[11] = compound: CON(C)C(=O)N1N=C(c2cc(F)ccc2F)S[C@@]1(CCCN)c1ccccc1 [filanesib]
How it was run: as §1

[12] = compound: CO[C@H]1C[C@@H]2CC[C@@H](C)[C@@](O)(O2)C(=O)C(=O)N2CCCC[C@H]2C(=O)O[C@H]([C@H](C)C[C@@H]2CC[C@H](n3cnnn3)[C@H](OC)C2)CC(=O)[C@H](C)/C=C(\C)[C@@H](O)[C@@H](OC)C(=O)[C@H](C)C[C@H](C)/C=C/C=C/C=C/1C [zotarolimus]
How it was run: as §1

[13] = compound: COc1cc(C(=O)O)ccc1NC(=O)[C@@H]1N[C@@H](CC(C)(C)C)[C@](C#N)(c2ccc(Cl)cc2F)[C@H]1c1cccc(Cl)c1F [idasanutlin]
How it was run: as §1

[14] = compound: COc1cc(Nc2ncc3c(n2)-c2ccc(Cl)cc2C(c2c(F)cccc2OC)=NC3)ccc1C(=O)O [alisertib]
How it was run: as §1

[15] = compound: COc1cc2nc(-c3cc(F)ccc3O)nc(N[C@@H]3CNC[C@H]3C(C)(C)O)c2cc1OC
How it was run: as §1

[16] = compound: COc1cc2ncnc(Nc3ccc(F)c(Cl)c3)c2cc1OCCCN1CCOCC1 [gefitinib]
How it was run: as §1

[17] = compound: COc1cccc2cc(-c3nc([C@H]4CC[C@H](C(=O)O)CC4)n4ncnc(N)c34)[nH]c12
How it was run: as §1

[18] = compound: CS(=O)(=O)CCNCc1ccc(-c2ccc3ncnc(Nc4ccc(OCc5cccc(F)c5)c(Cl)c4)c3c2)o1 [lapatinib]
How it was run: as §1

[19] = compound: COC1=CC=C(C=C1)CN2C=CC3=C2C=C(C=C3)C(=O)NO
How it was run: as §1

[20] = compound: CS(=O)(=O)N1CCN(Cc2cc3nc(-c4cccc5[nH]ncc45)nc(N4CCOCC4)c3s2)CC1 [pictilisib]
How it was run: as §1

Chain of UniProt Q99615 (Q99615 whole entry, looked up): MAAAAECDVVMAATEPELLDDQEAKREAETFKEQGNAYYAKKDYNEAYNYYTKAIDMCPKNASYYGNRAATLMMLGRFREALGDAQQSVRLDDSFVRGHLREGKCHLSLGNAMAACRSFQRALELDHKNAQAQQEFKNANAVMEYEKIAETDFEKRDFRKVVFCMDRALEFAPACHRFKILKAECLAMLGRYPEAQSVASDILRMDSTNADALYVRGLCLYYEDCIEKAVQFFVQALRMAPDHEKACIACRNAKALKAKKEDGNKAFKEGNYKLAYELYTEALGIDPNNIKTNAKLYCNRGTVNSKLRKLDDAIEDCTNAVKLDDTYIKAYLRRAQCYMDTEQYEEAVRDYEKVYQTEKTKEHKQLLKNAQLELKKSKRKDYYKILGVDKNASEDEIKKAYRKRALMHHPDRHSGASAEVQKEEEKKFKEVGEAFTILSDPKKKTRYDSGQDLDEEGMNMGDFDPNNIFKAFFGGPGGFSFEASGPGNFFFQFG
Chain of UniProt Q15369 (Q15369 whole entry, looked up): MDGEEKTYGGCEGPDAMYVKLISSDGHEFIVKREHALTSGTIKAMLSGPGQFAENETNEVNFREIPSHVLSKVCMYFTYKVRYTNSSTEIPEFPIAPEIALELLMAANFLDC
Chain of UniProt Q96GQ7 (Q96GQ7 whole entry, looked up): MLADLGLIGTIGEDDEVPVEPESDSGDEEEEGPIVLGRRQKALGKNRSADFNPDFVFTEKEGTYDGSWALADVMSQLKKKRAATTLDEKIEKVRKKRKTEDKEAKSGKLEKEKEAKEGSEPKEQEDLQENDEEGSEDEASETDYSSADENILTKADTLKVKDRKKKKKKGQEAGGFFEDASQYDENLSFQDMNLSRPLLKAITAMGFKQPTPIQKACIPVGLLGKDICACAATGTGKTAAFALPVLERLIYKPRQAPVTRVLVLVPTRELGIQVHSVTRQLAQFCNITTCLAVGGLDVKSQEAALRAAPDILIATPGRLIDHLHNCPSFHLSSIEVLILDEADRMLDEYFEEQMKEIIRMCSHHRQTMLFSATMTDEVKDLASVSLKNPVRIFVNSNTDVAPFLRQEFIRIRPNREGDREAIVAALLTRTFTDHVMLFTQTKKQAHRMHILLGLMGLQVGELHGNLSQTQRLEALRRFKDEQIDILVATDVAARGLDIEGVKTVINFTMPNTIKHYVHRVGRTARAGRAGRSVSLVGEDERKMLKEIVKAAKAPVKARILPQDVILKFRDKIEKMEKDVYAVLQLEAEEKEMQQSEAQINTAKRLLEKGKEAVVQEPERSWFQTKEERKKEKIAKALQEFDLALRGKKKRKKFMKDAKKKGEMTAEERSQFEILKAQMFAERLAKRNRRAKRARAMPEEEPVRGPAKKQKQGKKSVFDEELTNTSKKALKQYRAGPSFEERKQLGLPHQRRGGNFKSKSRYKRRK
Chain of UniProt P23919 (P23919 whole entry, looked up): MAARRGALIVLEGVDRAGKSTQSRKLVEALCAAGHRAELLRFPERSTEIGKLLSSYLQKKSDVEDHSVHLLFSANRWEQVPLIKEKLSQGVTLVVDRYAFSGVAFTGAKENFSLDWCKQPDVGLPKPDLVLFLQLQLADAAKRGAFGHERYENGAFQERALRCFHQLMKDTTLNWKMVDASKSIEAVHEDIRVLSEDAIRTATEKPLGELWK
Chain of UniProt Q9NWS6 (Q9NWS6 whole entry, looked up): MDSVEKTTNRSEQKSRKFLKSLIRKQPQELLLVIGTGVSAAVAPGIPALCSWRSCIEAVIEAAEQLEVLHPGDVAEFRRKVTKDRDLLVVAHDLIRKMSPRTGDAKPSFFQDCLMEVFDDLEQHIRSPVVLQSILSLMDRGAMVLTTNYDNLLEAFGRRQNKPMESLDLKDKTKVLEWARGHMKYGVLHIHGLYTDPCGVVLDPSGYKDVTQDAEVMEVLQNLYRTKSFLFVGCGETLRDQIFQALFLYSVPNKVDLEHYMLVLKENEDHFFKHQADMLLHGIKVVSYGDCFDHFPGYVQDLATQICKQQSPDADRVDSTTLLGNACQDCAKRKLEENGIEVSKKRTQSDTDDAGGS
Chain of UniProt O76075 (O76075 whole entry, looked up): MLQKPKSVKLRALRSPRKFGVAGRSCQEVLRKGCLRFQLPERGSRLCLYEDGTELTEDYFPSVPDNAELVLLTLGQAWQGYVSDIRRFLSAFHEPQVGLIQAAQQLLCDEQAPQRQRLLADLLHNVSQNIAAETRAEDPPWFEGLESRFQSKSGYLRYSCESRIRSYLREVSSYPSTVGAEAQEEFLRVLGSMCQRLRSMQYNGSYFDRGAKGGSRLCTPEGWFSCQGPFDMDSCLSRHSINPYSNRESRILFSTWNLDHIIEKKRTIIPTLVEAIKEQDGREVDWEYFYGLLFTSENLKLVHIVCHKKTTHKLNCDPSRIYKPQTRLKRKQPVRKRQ
Chain of UniProt Q9BQI3 (Q9BQI3 whole entry, looked up): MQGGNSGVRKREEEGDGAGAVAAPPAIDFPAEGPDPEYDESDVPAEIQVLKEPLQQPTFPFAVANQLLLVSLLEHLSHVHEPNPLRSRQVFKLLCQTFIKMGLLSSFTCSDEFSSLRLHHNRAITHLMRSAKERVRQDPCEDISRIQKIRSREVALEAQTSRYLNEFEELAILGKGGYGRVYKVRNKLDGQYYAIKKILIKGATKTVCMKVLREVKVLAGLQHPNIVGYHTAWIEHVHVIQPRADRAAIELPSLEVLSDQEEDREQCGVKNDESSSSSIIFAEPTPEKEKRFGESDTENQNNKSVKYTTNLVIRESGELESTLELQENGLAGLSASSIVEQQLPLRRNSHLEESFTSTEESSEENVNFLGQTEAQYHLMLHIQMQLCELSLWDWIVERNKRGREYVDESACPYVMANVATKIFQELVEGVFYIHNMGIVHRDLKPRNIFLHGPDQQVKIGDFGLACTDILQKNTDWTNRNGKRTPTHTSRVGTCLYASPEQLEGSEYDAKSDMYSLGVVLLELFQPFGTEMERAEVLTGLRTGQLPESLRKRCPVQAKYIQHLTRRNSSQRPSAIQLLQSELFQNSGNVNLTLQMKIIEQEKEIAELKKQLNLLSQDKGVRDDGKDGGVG
Chain of UniProt Q01780 (Q01780 whole entry, looked up): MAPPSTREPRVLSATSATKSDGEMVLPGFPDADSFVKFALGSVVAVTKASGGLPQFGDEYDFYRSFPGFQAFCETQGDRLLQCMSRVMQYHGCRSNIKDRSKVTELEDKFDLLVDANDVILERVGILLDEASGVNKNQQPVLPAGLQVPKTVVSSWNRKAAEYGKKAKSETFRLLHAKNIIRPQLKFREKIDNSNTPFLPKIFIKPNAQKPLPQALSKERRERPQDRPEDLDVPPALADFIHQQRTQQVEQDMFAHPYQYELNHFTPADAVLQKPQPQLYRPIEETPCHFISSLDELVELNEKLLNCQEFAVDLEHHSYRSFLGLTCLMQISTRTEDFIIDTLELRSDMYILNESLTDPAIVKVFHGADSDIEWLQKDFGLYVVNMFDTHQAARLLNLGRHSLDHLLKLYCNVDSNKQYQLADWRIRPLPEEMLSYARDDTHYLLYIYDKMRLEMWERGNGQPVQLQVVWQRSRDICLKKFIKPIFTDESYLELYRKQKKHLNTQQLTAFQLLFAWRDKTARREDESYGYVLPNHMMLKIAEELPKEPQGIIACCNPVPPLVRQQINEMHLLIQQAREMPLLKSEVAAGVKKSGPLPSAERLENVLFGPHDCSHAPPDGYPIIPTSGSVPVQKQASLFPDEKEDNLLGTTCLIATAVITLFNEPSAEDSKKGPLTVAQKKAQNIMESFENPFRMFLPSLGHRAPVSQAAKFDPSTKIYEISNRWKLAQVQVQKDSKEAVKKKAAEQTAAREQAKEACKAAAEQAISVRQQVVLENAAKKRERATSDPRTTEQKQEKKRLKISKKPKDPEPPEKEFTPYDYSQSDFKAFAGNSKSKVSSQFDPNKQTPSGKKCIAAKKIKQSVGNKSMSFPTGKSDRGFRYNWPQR
Chain of UniProt P25774 (P25774 whole entry, looked up): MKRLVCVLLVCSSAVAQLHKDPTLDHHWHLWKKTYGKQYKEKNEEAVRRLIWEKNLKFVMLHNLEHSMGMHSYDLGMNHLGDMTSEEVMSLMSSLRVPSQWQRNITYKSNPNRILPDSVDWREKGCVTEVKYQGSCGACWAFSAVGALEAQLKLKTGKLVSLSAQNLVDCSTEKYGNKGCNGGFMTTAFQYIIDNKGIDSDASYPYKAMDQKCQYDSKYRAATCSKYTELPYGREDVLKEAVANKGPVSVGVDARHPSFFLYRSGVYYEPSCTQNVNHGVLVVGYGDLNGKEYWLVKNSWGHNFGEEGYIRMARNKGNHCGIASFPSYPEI
Chain of UniProt Q8IYI6 (Q8IYI6 whole entry, looked up): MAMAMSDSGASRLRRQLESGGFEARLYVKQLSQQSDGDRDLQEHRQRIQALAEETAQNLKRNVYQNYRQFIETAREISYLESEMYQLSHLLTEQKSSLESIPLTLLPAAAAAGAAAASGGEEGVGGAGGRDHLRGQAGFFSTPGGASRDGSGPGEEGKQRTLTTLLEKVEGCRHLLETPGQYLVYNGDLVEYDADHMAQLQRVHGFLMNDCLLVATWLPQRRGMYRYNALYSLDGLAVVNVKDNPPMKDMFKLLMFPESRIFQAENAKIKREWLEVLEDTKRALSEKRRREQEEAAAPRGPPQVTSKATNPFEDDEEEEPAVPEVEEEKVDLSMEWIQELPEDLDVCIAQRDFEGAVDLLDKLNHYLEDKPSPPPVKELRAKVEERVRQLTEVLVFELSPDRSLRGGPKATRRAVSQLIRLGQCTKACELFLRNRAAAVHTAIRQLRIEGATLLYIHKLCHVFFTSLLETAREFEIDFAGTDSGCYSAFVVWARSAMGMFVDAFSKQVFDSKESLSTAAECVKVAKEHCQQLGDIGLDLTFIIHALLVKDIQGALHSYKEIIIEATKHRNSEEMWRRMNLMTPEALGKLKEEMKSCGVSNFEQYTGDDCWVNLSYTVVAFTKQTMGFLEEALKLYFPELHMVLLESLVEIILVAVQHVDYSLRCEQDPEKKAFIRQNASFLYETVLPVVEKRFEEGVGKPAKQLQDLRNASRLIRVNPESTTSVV

| Target | log2 fold change [1] | log2 fold change [2] | log2 fold change [3] | log2 fold change [4] | log2 fold change [5] | log2 fold change [6] | log2 fold change [7] | log2 fold change [8] | log2 fold change [9] | log2 fold change [10] | log2 fold change [11] | log2 fold change [12] | log2 fold change [13] | log2 fold change [14] | log2 fold change [15] | log2 fold change [16] | log2 fold change [17] | log2 fold change [18] | log2 fold change [19] | log2 fold change [20] |
| --- | --- | --- | --- | --- | --- | --- | --- | --- | --- | --- | --- | --- | --- | --- | --- | --- | --- | --- | --- | --- |
| DENND10 (UniProt Q8TCE6) | 0.035 | 0.015 | 0 | 0.007 | -0.039 | -0.058 | -0.065 | -0.035 | 0.008 | -0.048 | -0.133 | -0.017 | 0.003 | -0.065 | 0.114 | 0.1 | -0.05 | -0.021 |  |  |
| CTSS (UniProt P25774) | 0.478 (active) | 0.051 | -0.039 | -0.084 |  | 0.074 | 0.258 | 0.134 | -0.074 | -0.012 | 0.051 | -0.081 |  |  |  |  |  |  | 0.019 | -0.043 |
| DNAJC7 (UniProt Q99615) | 0.001 | -0.05 | -0.069 | 0.002 | 0.034 | -0.072 | -0.016 | 0.056 | 0.045 | -0.003 | -0.025 | 0.07 | -0.043 | -0.044 | -0.031 | 0.068 | -0.031 | 0 | 0.037 | 0.014 |
| EXOSC10 (UniProt Q01780) | -0.091 | 0.199 | 0.092 | 0.143 | -0.073 | 0.015 | 0.101 | 0.022 | -0.327 | 0.123 | 0.136 | 0.115 | 0.01 | -0.002 | 0.387 |  | 0.1 | -0.221 | 0.593 | 0.227 |
| ELOC (UniProt Q15369) | 0.008 | 0.01 | -0.074 | 0.035 | 0.025 | -0.033 | -0.021 | 0 | -0.021 | -0.014 | 0.04 | 0.096 | -0.009 | -0.009 | 0.033 | -0.006 | 0.011 | -0.002 | 0.007 | 0.105 |
| DFFB (UniProt O76075) | 0.017 | 0.052 | -0.038 | 0.07 | 0.009 | 0.024 | 0.049 | -0.016 | -0.019 | 0.033 | -0.141 | -0.093 | -0.03 | -0.004 | 0.06 | -0.054 | 0.041 | -0.015 | -0.016 | -0.074 |
| FAM118A (UniProt Q9NWS6) | -0.138 | -0.135 | -0.168 | 0.029 |  | -0.179 | 0.29 | 0.068 | -0.172 | -0.079 | -0.15 | 0.032 | -0.323 | 0.383 | 0.023 | 0.022 | -0.044 | 0 | 0.213 | 0.207 |
| EXOC8 (UniProt Q8IYI6) | -0.015 | -0.196 | -0.031 | -0.012 | 0.056 | -0.069 | 0.016 | 0.112 | 0.094 | -0.047 | -0.044 | 0.056 | -0.072 | 0.014 | 0.038 | -0.047 | -0.003 | -0.054 | 0.005 | -0.156 |
| DTYMK (UniProt P23919) | -0.02 | 0.06 | 0 | -0.022 | -0.062 | 0.004 | -0.044 | 0.003 | 0.005 | 0.013 | -0.09 | -0.023 | -0.065 | -0.014 | 0.047 | -0.108 | 0.152 | -0.026 | -0.043 | -0.054 |
| EIF2AK1 (UniProt Q9BQI3) | 0.073 | 0.095 | 0.072 | 0.128 | 0.002 | -0.008 |  | -0.09 |  | 0.04 | 0.014 | -0.057 | -0.035 | 0.032 | 0.01 |  | -0.089 | 0.025 | -0.047 | -0.147 |
| DNAH10 (UniProt Q8IVF4) | -0.067 | -0.06 | 0.028 | 0.191 | -0.157 | 0.004 | -0.044 | 0.062 | -0.06 | -0.013 | -0.187 | -0.046 |  | -0.042 |  | -0.04 | 0.007 |  | 0.574 (active) | 0.052 |
| DCP2 (UniProt Q8IU60) | -0.053 | -0.267 | -0.047 | 0.013 |  | 0.098 |  | -0.153 |  | 0.081 | 0.121 | -0.037 | 0.167 |  | 0.075 |  |  | -0.042 | -0.085 |  |
| DDX27 (UniProt Q96GQ7) | -0.104 | -0.088 | 0.209 | 0.09 | -0.035 | 0.651 | 0.255 | -0.017 | 0.124 | 0.057 | 0.278 | 0.071 | 0.246 | 0.415 |  | 0.044 | -0.138 |  | 0.091 | 0.061 |
| EZH2 isoform 2 (UniProt Q15910) | -0.043 | 0.001 | -0.18 | 0.119 | 0.011 | -0.207 |  | 0.217 |  | -0.302 | -0.113 | -0.073 | 0.073 | -0.209 | -0.129 |  | -0.144 | 0.112 | -0.105 |  |
| DNAH5 (UniProt Q8TE73) | 0.058 | 0.017 | 0.044 | 0.058 | -0.057 | 0.015 | -0.071 | -0.099 | -0.006 | -0.072 | -0.061 | 0.024 |  | 0.011 | -0.042 | 0.046 | 0.058 | -0.484 (active) | -0.147 | -0.001 |
| CYB561A3 isoform 2 (UniProt Q8NBI2) | 0.019 | 0.001 | -0.043 | 0.047 | 0.025 |  | 0.395 (active) | -0.068 | -0.014 |  | -0.073 | 0.011 | -0.066 | 0.041 | 0.023 | -0.06 | 0.088 | -0.019 | -0.026 | 0.263 |
| DHX40 (UniProt Q8IX18) | 0.069 | -0.025 | -0.052 | 0.053 | -0.043 | -0.163 | 0.087 | 0.013 | 0.068 | -0.039 | 0.022 | 0.008 | 0.025 | -0.146 | -0.019 | 0.31 | -0.037 | 0.039 | -0.025 | -0.014 |
